Measured values as given in PubChem BioAssay AID2559 (National Center for Advancing Translational Sciences (NCATS), 2010).
The other results are listed elsewhere or left out. Unmarked numbers belong to inactive results. Calls of active or inactive are those of the source.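 How the source made its calls: active means compounds giving a full or partial concentration-response curve, as inhibitors or activators; inconclusive means weak, top-dose-only or unclear curve responses; inactive means no response at any tested dose.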

target: Pyruvate kinase (Leishmania mexicana) (UniProt Q27686); assay: Confirmation Assay for Inhibitors of Leishmania Mexicana Pyruvate Kinase (LmPK); details: purified LmPK, Kinase-Glo ATP luminescence, 1 h; series mostly up to 57.5 µM; activity change, negative = inhibition: at the top concentration
Sequence (Q27686 whole entry, looked up): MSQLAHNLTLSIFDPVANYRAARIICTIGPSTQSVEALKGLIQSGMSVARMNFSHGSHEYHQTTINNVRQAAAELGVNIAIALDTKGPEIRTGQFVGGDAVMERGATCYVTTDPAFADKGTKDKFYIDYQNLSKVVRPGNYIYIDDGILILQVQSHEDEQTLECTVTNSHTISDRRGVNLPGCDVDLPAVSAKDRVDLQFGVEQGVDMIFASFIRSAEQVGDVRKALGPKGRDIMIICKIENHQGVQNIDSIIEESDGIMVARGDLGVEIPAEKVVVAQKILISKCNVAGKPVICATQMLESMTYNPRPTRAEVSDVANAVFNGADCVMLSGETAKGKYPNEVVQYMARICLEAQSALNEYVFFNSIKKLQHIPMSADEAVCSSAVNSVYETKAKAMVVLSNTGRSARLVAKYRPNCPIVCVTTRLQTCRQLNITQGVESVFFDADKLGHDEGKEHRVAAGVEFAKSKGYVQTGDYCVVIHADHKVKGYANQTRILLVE
From the text: NIH Chemical Genomics Center [NCGC] Malcolm Walkinshaw, Hugh Morgan, Linda Gilmore University of Edinburgh, UK MLPCN Grant: 1 R03 MH085697-01 NCGC Assay Overview: Pyruvate kinase (L. Mexicana) (LmPK) enzyme was supplied as a highly purified (>95% pure) sulphate-free preparation from University of Edinburgh, UK and assayed for its ability to generate ATP from ADP using phosphoenolpyruvate (PEP) as a substrate. ATP generation was detected in a coupled reaction by luciferase-mediated luminescence, an ATP-dependent process. […] The enzyme was assayed at an intermediate level of activity to screen for both inhibitors and activators.
NCGC Assay Protocol Summary: Three uL of enzyme mix (kept on ice) in assay buffer (50 mM Imidazole pH7.2, 50 mM KCl, 7 mM MgCl2, 0.01% Tween 20, 0.05% BSA) containing PEP (0.5 mM final concentration) and LmPK (0.1 nM final concentration) was dispensed into white solid bottom 1,536 well microtiter plates. 23 nL of compound were delivered by a pin tool and 1 uL of ADP mix in assay buffer (r.t; 0.1 mM final ADP concentration) was added. Plates were incubated at room temperature for 1 hour. Two uL of detection mix (Kinase-Glo, Promega; at 4 degree Celsius protected from light) was added and luminescence read by a ViewLux (Perkin Elmer) at 1 second exposure/plate. Data were normalized to the uninhibited and AC100 inhibition (no enzyme). To monitor activation, the first column contained a five-fold concentration of LmPK (0.5 nM).

Row | SMILES | activity change, negative = inhibition | Potency
1 | Cn1cc(CN2CCCCC2c2ccccn2)c(-c2ccc3c(c2)OCCO3)n1 (configuration not stated) | 0.784% | 
2 | COc1ccc(-c2cc(C(F)(F)F)nc(NCc3cccnc3)n2)cc1 | -0.303% | 
3 | COCCN(C(=O)c1ccco1)c1nnc(-c2ccc(OC)cc2)s1 | -0.0929% | 
4 | COc1ccc(-c2cn3ccc(C)cc3n2)cc1 |  | 9.19 µM (active)
5 | CN1CC(c2ccccc2)C2(COc3ccccc3C2=O)C12C(=O)Nc1ccccc12 (configuration not stated) | 0.969% | 
6 | CC(=O)N(C1=C(Cl)C(=O)c2ccccc2C1=O)c1ccc(C(=O)O)cc1 |  | 2.59 µM (active)
7 | COc1ccc(C(=O)C[n+]2ccc(N)c(C)c2C)cc1 | -2.39% | 
